High-throughput results deposited in PubChem BioAssay by National Center for Advancing Translational Sciences (NCATS).
KDM5B inhibitor: inhibitors of human KDM5B histone demethylase. Q9UGL1. KDM5B demethylase, FDH-coupled NADH fluorescence (FDH is formaldehyde dehydrogenase). Potency, µM (titrated, usually from 57.7 µM), actives largely listed as inhibitors. 2.6% of 220,000 active; active = well fitted inhibition curve with a large enough effect; also: 0% is about no effect; nearly all actives have a fitted effect of over 70% in size
Target sequence (Q9UGL1 whole entry, looked up): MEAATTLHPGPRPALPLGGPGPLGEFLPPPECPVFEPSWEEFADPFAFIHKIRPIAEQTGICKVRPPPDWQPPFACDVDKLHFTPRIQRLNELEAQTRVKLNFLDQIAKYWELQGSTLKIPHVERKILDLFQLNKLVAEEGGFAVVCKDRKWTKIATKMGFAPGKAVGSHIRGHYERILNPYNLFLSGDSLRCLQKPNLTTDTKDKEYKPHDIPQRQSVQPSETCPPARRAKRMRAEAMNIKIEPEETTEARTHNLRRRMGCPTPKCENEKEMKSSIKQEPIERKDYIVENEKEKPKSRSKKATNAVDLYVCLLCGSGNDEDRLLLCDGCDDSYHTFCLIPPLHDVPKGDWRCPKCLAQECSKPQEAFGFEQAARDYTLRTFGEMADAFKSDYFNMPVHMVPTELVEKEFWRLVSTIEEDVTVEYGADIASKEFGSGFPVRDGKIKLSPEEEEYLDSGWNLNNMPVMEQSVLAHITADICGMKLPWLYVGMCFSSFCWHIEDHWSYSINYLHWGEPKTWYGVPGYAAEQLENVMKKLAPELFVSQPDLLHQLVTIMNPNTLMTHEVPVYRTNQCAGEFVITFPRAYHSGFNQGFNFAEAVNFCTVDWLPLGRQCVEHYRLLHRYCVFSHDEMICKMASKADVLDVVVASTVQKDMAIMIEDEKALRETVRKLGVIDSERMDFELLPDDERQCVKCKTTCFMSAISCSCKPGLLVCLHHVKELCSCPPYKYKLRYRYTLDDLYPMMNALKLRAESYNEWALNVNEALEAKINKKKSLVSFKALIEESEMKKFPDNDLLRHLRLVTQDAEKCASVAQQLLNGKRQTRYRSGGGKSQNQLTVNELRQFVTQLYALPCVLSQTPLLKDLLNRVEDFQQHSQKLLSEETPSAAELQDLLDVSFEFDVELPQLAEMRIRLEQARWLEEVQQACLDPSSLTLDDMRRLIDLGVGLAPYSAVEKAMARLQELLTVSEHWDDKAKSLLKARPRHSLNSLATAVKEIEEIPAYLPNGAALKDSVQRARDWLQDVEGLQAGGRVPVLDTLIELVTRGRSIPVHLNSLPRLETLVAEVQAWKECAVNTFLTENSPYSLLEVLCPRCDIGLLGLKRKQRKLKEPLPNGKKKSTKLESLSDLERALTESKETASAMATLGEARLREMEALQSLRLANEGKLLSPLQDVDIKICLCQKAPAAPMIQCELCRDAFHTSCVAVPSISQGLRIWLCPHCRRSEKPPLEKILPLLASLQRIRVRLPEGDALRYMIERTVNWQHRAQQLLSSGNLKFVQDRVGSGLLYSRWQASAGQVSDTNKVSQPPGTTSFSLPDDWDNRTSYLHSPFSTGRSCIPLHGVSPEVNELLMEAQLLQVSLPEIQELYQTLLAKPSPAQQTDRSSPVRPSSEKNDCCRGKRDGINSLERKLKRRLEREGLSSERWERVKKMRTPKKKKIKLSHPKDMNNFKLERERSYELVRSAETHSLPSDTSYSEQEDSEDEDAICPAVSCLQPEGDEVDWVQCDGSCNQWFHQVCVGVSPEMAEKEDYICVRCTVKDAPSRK
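Here, H3K4me3 peptide (12.5 µM in substrate mix) is demethylated by KDM5BΔAP, 200 nM final, after 10 min compound exposure. Formaldehyde product is coupled through FDH (0.25 U/mL in mix) to NADH fluorescence; 30-min ΔRFU feeds dose-response curves.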
An asterisk follows results filed as active; i = inactive. The full list was thinned out, with hits kept by preference. Potency is read from the fitted curve at half-maximal effect.

SMILES	KDM5B inhibitor
COc1ccc(OCCN2CCN(C(=O)c3cc(C4CC4)nc4ccccc34)CC2)cc1	i
Cc1nc2ccccc2nc1CS(=O)(=O)CC(=O)NC1CCCC1	i
CCc1sc(C(N)=O)cc1C	i
CCOc1cccc2cc(C(=O)NCc3ccc(OC(F)F)c(OC)c3)c(=O)oc12	i
CCOC(=O)CN1CCCC1c1ccc(C(=O)NCCn2ccnc2)s1 (stereo not given)	28.2µM*
CCn1c(=O)n(CC)c2cc(Sc3ccccc3)c(NC(=O)c3cccc(OC)c3)cc21	i
c1ccc(-c2ccccc2Nc2cnc3ccc(N4CCOCC4)nn23)cc1	i
O=c1cc(-c2ccncc2)oc2c(-c3cccc4[nH]ccc34)nccc12	i
CCN(Cc1cccc(F)c1)C(=O)Nc1ccc(N2CCN(C)CC2)cc1	i
CC(C)C(=O)N1CCc2c(n(Cc3cccnc3)n(CCc3ccccc3)c2=O)C1	i
CC(On1nnc2ccccc21)C(=O)Nc1ccc(Cl)cc1Cl (stereo not given)	i
O=C(NC1CC1)c1nc(-c2cccc(C(F)(F)F)c2)c2cnccn12	i
NC(=O)c1cc(-c2ccccc2F)cc2c1OCCN2Cc1cccnc1	35.5µM*
COc1cc(F)ccc1-c1ccnc2nc(C3CCCO3)nn12 (stereo not given)	28.2µM*
Cc1ccc(-c2ccc3nnc(CNC(=O)c4ccco4)n3n2)cc1C	22.4µM*
COCCCNC(=O)c1cc(-c2cccnc2)nc2ccccc12	i
CC(C)NC(=O)N[C@H]1CCN2C(=O)c3cc(-c4ccccc4F)ccc3NC(=O)[C@@H]2C1	i
COc1cc(NC(=O)Cn2c(N3CCc4ccccc4C3)nc(C)cc2=O)cc(OC)c1OC	i
Cc1cc(C)c(S(=O)(=O)NCCc2csc3nc(-c4ccc(F)cc4)nn23)c(C)c1	i
COCc1cn(C[C@H]2C[C@@H](NC(=O)c3cnccn3)[C@H](O)[C@@H]2O)nn1	i
O=Cc1ccc(OCc2cccc3ccccc23)c(Cl)c1	i
N#Cc1ccc(CNC(=O)[C@@H]2Cc3nc[nH]c3CN2C(=O)NC2CCCCC2)cc1	i
O=C(NCc1ccc(Cl)cc1)c1c[nH]c2ncccc12	i
C/C=C/C=C/C(=O)OCc1nc2c(c(=O)[nH]c(=O)n2CCCC)n1CC	i
COc1ccc(CN2Cc3cc(NC(=O)c4ccc(F)cc4F)ccc3OC(C)C2=O)c(OC)c1 (stereo not given)	i
SMILES	KDM5B inhibitor
Fc1ccc(Sc2ncccc2Cl)cc1	i
O=C(NCc1coc(-c2cccs2)n1)c1ccc(OC(F)(F)F)cc1	i
Cc1ccc(C(=O)C(C)OC(=O)CCc2c[nH]c3ccccc23)cc1 (stereo not given)	i
COc1ccc2cc(C(=O)N3CCC4(CC3)CC(C(=O)N3CCOCC3)N(C)C4)[nH]c2c1 (stereo not given)	25.1µM*
CNC(=O)c1cc(-c2cnc(OC)nc2)cc2c1OCCN2Cc1cccnc1	i
Cc1ccc(CNC(=O)CCc2ncc(-c3ccc(F)cc3)o2)cc1F	i
Cc1ccc(-c2ocnc2C(=O)NCCc2cccc(C)c2)cc1	i
O=C(CSc1nnnn1-c1ccc(O)cc1)NC(Cc1ccccc1)c1ccccc1 (stereo not given)	i
CS(=O)(=O)N(CC(=O)N1CCc2ccccc2C1)c1ccccc1Cl	i
O=C(NCc1cccc(F)c1)c1nc2c(o1)CCN(Cc1cc(F)ccc1F)CC2	31.6µM*
CC1CCC(Nc2ncncc2-c2nc(-c3ccccc3)no2)CC1 (stereo not given)	i
Cc1ccsc1-c1[nH]nc2ncc(-c3ccccc3)nc12	i
COc1ccc(-c2cnc3n[nH]c(-c4ccc(F)cc4C)c3n2)cn1	28.2µM*
CCSC1=N/C(=C\c2cc(C)ccc2C)C(=O)S1	i
COc1cc(CNC(=O)[C@@H]2C[C@H](c3ccc(F)cc3)N(Cc3csc(C)n3)C2)cc(OC)c1	i
Fc1ccccc1-c1noc(NCCc2ccc(Cl)cc2)n1	i
Oc1ccccc1CN1CCNc2cc(Nc3cccnc3)ncc2C1	35.5µM*
O=C(Nc1cccc(F)c1)N1Cc2[nH]cnc2C[C@H]1c1nc(-c2ccccc2)no1	28.2µM*
N#CCOc1ccc(NC(=O)c2ccc3ccccc3n2)cc1	i
O=C(NCc1ccco1)C1CC(c2ccccc2)CN(C(=O)C2CCCC2)C1 (stereo not given)	i
O=C(c1ccccn1)N1CC2CC(C1)[C@H]1CCCC(=O)N1C2 (stereo not given in full)	i
CN1CCc2c([nH]c3ccccc23)C12CCN(C(=O)c1cccnc1)CC2	i
C#CCNC(=O)C[C@@H]1CCN(C(=O)Nc2cccc(C(=O)OCC)c2)C[C@@H]1CC	15.8µM*
Cc1ccc(C)c(C(=O)NCc2ccco2)c1	i
COc1ccc(C(=O)NC2CCN(c3cc(-c4ccccc4)[nH]n3)CC2)cc1	i
SMILES	KDM5B inhibitor
COc1cccc(-c2noc(-c3ccc(NCCn4cccn4)nc3)n2)c1OC	25.1µM*
C/C(=N\OC(=O)c1ccc(OC(C)C)cc1)c1ccc(C(C)C)cc1	i
COCc1ccc2c(c1)c(OC(C)(C)C(=O)NC1CC1)nn2CCC(C)C	39.8µM*
Cc1nnn2c(C(=O)NCc3ccc(Cl)nc3)cccc12	35.5µM*
CCc1ccc2c(CN3CCNC(=O)C3)cc(=O)oc2c1	i
CC(C)OC(=O)c1c(-c2ccccc2Cl)csc1NC(=O)CCCC(=O)O	i
COc1ccc(NC(=O)c2cc3c(=O)n(Cc4cccnc4)ccc3nc2C)cc1OC	i
CCCn1c(-n2nc(C)cc2C)nc2c1c(=O)n(Cc1cccc(Cl)c1)c(=O)n2C	i
COCCNC(=O)c1ccc2nnc(-c3ccc(Cl)cc3Cl)n2c1	i
CC(OC(=O)c1nn(C)c(=O)c2ccccc12)C(=O)N1CCCc2ccccc21 (stereo not given)	i
CN(C)C[C@@H]1CN(C2CCOCC2)C[C@H]1NC(=O)c1ccc2cc[nH]c2c1	i
COc1cccc(/C=C2\Oc3cc(OS(=O)(=O)c4ccccc4)ccc3C2=O)c1	i
COCCCNc1oc(/C=C/c2cccc(OC)c2)nc1C#N	i
O=[N+]([O-])c1ccc(Sc2ccc(NC(=S)Nc3ccccc3)cc2)cc1	i
O=C(NC1CC1)c1ccnc2[nH]ccc12	141µM*
COc1ccc(Nc2ncc(-c3cnn(C)c3)c3c2OCC3)cc1	35.5µM*
COC(=O)c1c(C)[nH]c(C(=O)Cn2nnc(-c3ccc(C(C)C)cc3)n2)c1C	i
Cn1ccc2cc(-c3csc(CN4CC(C)(NC(=O)C5CC5)C4)n3)ccc21	i
Cc1ccc(C(=O)N2CCC(N3CCCC3=O)CC2)cc1	i
O=C(Nc1ccc2c(c1)OCCO2)c1cccc(C(=O)Nc2ccc3c(c2)OCCO3)c1	i
CC(C)OC(=O)CSc1nc2c(c(=O)[nH]c(=O)n2C)n1C	i
CCOc1ccccc1CN1CCNC(=O)C1CC(=O)N(C)Cc1cnccn1 (stereo not given)	i
COc1ccc(-c2csc(CCn3nc(C)c4c(C(F)(F)F)cc(=O)[nH]c43)n2)cc1	i
COCCNC(=O)c1nc(-c2ccccc2)c2ccccn12	i
CCCCn1nnc(NC(=O)COc2cccc(C)c2)n1	i
CCOc1ccc(CCNC(=O)c2cc3c(s2)-c2ccccc2S(=O)(=O)C3)cc1	i
O=C1NCCCCCN(C(=O)c2ccsc2)[C@@H]2C[C@@H](C(=O)N3CCc4ccccc4C3)C[C@H]12	i
O=C(CN1CC2CC(C1)[C@H]1CCCC(=O)N1C2)NCc1ccccc1 (stereo not given in full)	i
COc1ccccc1NC(=O)CC1C=CCC1 (stereo not given)	i
